In the supplement of paper PMC7726561 one finds thermal melting temperature data, which are given here for 58 sequences.

Whole data set: some 1,100 sequences, median “thermal melting temperature (Tm) of peptide-HLA complex” near 58, cut for the lowest 2% near 42. This excerpt belongs to a sample that is enriched for the lowest values.

B1: unnamed (peptide)
chain: KLMNVDPDSV
B2: unnamed (peptide)
chain: KLMDPGSLPPL
B3: unnamed (peptide)
chain: RLGGIPVGV
B4: unnamed (peptide)
chain: IIMLEALERV
B5: unnamed (peptide)
chain: ALANGVSRI
B6: unnamed (peptide)
chain: ALDRDNFEL
B7: unnamed (peptide)
chain: FMFDEKLVTV
B8: unnamed (peptide)
chain: VLGPKIEAV
B9: unnamed (peptide)
chain: FILANEHNV
B10: unnamed (peptide)
chain: YLPDIIKDQKA
B11: unnamed (peptide)
chain: RQIEYYFSV
B12: unnamed (peptide)
chain: FMQHDVQEL
B13: unnamed (peptide)
chain: VVWGTVIRV
B14: unnamed (peptide)
chain: SLDPHAQVAV
B15: unnamed (peptide)
chain: KLQDQIFNL
B16: unnamed (peptide)
chain: ALSKEGIVAL
B17: unnamed (peptide)
chain: SLLQTLYKV
B18: unnamed (peptide)
chain: ALGPGVPHI
B19: unnamed (peptide)
chain: VLADALKSI
B20: unnamed (peptide)
chain: KLNATNIEL
B21: unnamed (peptide)
chain: FLEPVNPRL
B22: unnamed (peptide)
chain: MLDDRAYLV
B23: unnamed (peptide)
chain: YPSEFATYL
B24: unnamed (peptide)
chain: TLDEYTTRV
B25: unnamed (peptide)
chain: LLPSEGIVHL
B26: unnamed (peptide)
chain: ALMPVLNQV
B27: unnamed (peptide)
chain: TLFPGKVHSL
B28: unnamed (peptide)
chain: SLAGGLDDMKA
B29: unnamed (peptide)
chain: MTDPIRILV
B30: unnamed (peptide)
chain: ALLKDSIVQL
B31: unnamed (peptide)
chain: SLDTQPKKV
B32: unnamed (peptide)
chain: VLLESEQFL
B33: unnamed (peptide)
chain: RLDEAFDFV
B34: unnamed (peptide)
chain: SLDAKEIYL
B35: unnamed (peptide)
chain: TTLEQPPSV
B36: unnamed (peptide)
chain: QLLPSIPQL
B37: unnamed (peptide)
chain: SLLDGVVEKL
B38: unnamed (peptide)
chain: TLFPVRLLV
B39: unnamed (peptide)
chain: GLIDGRLTI
B40: unnamed (peptide)
chain: FLLEQEKTQAL
B41: unnamed (peptide)
chain: LMGPVVHEV
B42: unnamed (peptide)
chain: QLQGYLRSV
B43: unnamed (peptide)
chain: GMDRYLIYV
B44: unnamed (peptide)
chain: YIYDKDMEII
B45: unnamed (peptide)
chain: QLLETLNQL
B46: unnamed (peptide)
chain: QLTNVILHL
B47: unnamed (peptide)
chain: SILSEVQQA
B48: unnamed (peptide)
chain: RLYQGINQL
B49: unnamed (peptide)
chain: FLPDPSALQNL
B50: unnamed (peptide)
chain: TLIDLPGITRV
B51: unnamed (peptide)
chain: LLAILPEAARA
B52: unnamed (peptide)
chain: ALLSGLREA
B53: unnamed (peptide)
chain: KLDQVIIHV
B54: unnamed (peptide)
chain: KVLEVTEEFGV
B55: unnamed (peptide)
chain: ILLEHGADPNL
B56: unnamed (peptide)
chain: SLLENIAKA
B57: unnamed (peptide)
chain: VLDEEIAKA
B58: unnamed (peptide)
chain: SLQEEIAKL
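Note: lysates heated 10 min at 37–73 °C, complexes pulled down with pan-HLA I antibody, peptide signal by DIA-MS relative to 37 °C, Tm where half the complex is unfolded.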

This assay has as its target HLA-A*02:01. As to the kind of experiment: thermal melting temperature (Tm) of peptide-HLA complex; higher = more thermostable pHLA complex. Particulars: C1R-A*02:01.
Regarding B1, the thermal melting temperature came to 53.8 °C. The figure for B2 is 57.3 °C.

For B3, the thermal melting temperature turned out to be 55.9 °C. The figure for B4 is 46.6 °C. The figure for B5 is 55.8 °C; for B6 it is 47.8 °C; for B7 it is 58.5 °C. B8 returned a thermal melting temperature of 55.5 °C. Regarding B9, the thermal melting temperature came out at 40.8 °C.

B10 registered a thermal melting temperature of 55.4 °C. The value for B11 was 61.3 °C. The figure for B12 is 41.6 °C; for B13 it is 58.5 °C; for B14 it is 48.9 °C.

B15 registered a thermal melting temperature of 56 °C. The figure for B16 is 59.5 °C; for B17 it is 63.6 °C.

B18 came in with a thermal melting temperature of 58 °C. Take B19: the thermal melting temperature came to 58.9 °C. B20 gave a thermal melting temperature of 51.5 °C.

Turning to B21, the thermal melting temperature worked out at 55.3 °C. In turn, B22 yielded a thermal melting temperature of 61.5 °C. The value for B23 was 56.5 °C; that for B24 was 52.2 °C. The figure for B25 is 41.3 °C. As to B26, the thermal melting temperature turned out to be 58.7 °C.

Take B27: the thermal melting temperature came to 55.8 °C.

Consider B28, for which the thermal melting temperature was 45.1 °C. In the case of B29, the thermal melting temperature is 41.9 °C. The value for B30 was 40.9 °C; that for B31 was 40.4 °C.

Turning to B32, the thermal melting temperature is 56.7 °C. The figure for B33 is 57 °C; for B34 it is 50.5 °C.

As for B35, the thermal melting temperature was found to be 50.3 °C. The figure for B36 is 53.7 °C; for B37 it is 55.5 °C; for B38 it is 55.8 °C. B39 registered a thermal melting temperature of 54 °C. The value for B40 was 59 °C; that for B41 was 46.4 °C. The value for B42 was 57.7 °C; that for B43 was 60.9 °C; that for B44 was 57.2 °C. B45 showed a thermal melting temperature of 41.4 °C. The figure for B46 is 58.7 °C.

On to B47, for which the thermal melting temperature is 53.3 °C. The figure for B48 is 55.9 °C; for B49 it is 55 °C. The value for B50 was 56.9 °C; that for B51 was 60 °C.

On to B52, for which the thermal melting temperature came out at 62.6 °C.

Sequence B53 registered a thermal melting temperature of 60.5 °C.

In the case of B54, the thermal melting temperature was determined as 62.6 °C. The figure for B55 is 51.4 °C. The value for B56 was 60.6 °C; that for B57 was 40.7 °C. The figure for B58 is 53.4 °C.
